Experimental data taken from PubChem BioAssay (Tox21).
Where “and” joins values, the source holds several entries; their conditions need not be identical. Equal values may be shown once. Inconclusive results are not listed. Where a call stands in place of a potency, no number is given. Some structures have more than one record in an assay (separate samples or runs), and their calls can disagree. Calls of active or inactive are those of the source. Calls follow the shape of the dose curve; as a rule, active = well fitted curve in the direction sought with a large enough effect in the repeat runs; inconclusive = weak or mixed curves; inactive = no such curve, though single readings can be large; an effect the other way counts as inactive or inconclusive.

Test: A CellTox Green Cytotoxicity Assay to monitor cytotoxicity in HEK293 cells - 40 hour (AID 1224871); also: nearly all actives have a fitted effect of over 45% in size; also: potency is read from the fitted curve at half-maximal effect
Conditions: CellTox Green fluorescence; series mostly up to 76.8 µM
Outline: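 Dead-cell fluorescence measured kinetically: asymmetric cyanine dye, HEK293, 600 cells/well, 5 h settle, 23 nL cpd/DMSO, 37 C, reads 0–40 h every 8 h.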

Row | SMILES | Potency
1 | C=CCOC(Cn1ccnc1)c1ccc(Cl)cc1Cl (stereo not given) | 55.1 µM (active) and inactive
2 | C1CCC(NC2CCCCC2)CC1 | inactive
3 | O=C(O)COc1ccc(Cl)cc1Cl | inactive
4 | CC(=O)[O][Hg][c]1ccccc1 | 433 nM (active) and 1.1 µM (active) and 213 nM (active)
5 | C[N+](C)(C)Cc1ccccc1 | inactive
6 | CCC[N+]1(C)CCCC1 | inactive
7 | CCCC[N+]1(C)CCCC1 | inactive
8 | Cc1cc(-c2ccc(N)c(C)c2)ccc1N | inactive
9 | OCCOc1ccccc1 | inactive
10 | Nc1ccc(Cl)cc1 | inactive
11 | COc1ccc(N)cc1 | inactive
12 | CCCC[n+]1ccccc1 | inactive
13 | CCCC[n+]1ccc(C)cc1 | inactive and 21.8 µM (active)
14 | O=C(O)C(Cl)(Cl)Cl | inactive
15 | CCCC[n+]1cccc(C)c1 | inactive
16 | CCC[N+]1(C)CCCCC1 | inactive
17 | Nc1ccccc1 | inactive
18 | Nc1ccc(-c2ccc(N)cc2)cc1 | inactive
19 | Cc1cc(Cl)ccc1N | inactive and 38.9 µM (active)
20 | CCCC[n+]1ccccc1C | inactive
21 | COCC(=O)N(c1c(C)cccc1C)C(C)C(=O)OC (stereo not given) | inactive
22 | Oc1ccccc1-c1ccccc1 | inactive
23 | CCCCn1cc[n+](C)c1 | inactive
24 | CC(=O)O | inactive
25 | CCCCCCCCCCCCCC[P+](CCCCCC)(CCCCCC)CCCCCC | 13.9 µM (active) and 19.7 µM (active)
26 | O=c1nc(O)n(Cl)c(=O)n1Cl | inactive
27 | CCCCCCn1cc[n+](C)c1 | inactive
28 | COP(=O)(OC)C(O)C(Cl)(Cl)Cl (stereo not given) | inactive
29 | CCCCCCCCn1cc[n+](C)c1 | 19.4 µM (active) and 49.5 µM (active)

Test: qHTS RealTime-Glo MT Cell Viability Assay in HEK293 cells - 16 hour (AID 1224872); also: nearly all actives have a fitted effect of over 50% in size; also: potency is read from the fitted curve at half-maximal effect
Conditions: RealTime-Glo luminescence; series mostly up to 76.8 µM
Outline: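 Viability tracked continuously by luminescence as live cells reduce a prosubstrate for NanoLuc; HEK293 cells preincubated 5 h, compound-treated at 37 C, and read at 0, 8, 16, 24, 32 and 40 h.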

Row | SMILES | Potency
30 | C=CCOC(Cn1ccnc1)c1ccc(Cl)cc1Cl (stereo not given) | 43.8 µM (active)
31 | C1CCC(NC2CCCCC2)CC1 | inactive
32 | O=C(O)COc1ccc(Cl)cc1Cl | inactive
33 | CC(=O)[O][Hg][c]1ccccc1 | 344 nM (active) and 1.1 µM (active) and 268 nM (active)
34 | C[N+](C)(C)Cc1ccccc1 | inactive
35 | CCC[N+]1(C)CCCC1 | inactive
36 | Oc1cccc2cccnc12 | inactive
37 | CCCC[N+]1(C)CCCC1 | inactive
38 | Cc1cc(-c2ccc(N)c(C)c2)ccc1N | inactive
39 | OCCOc1ccccc1 | inactive
40 | Nc1ccc(Cl)cc1 | inactive
41 | COc1ccc(N)cc1 | inactive
42 | CCCC[n+]1ccccc1 | inactive
43 | CCCC[n+]1ccc(C)cc1 | 34.5 µM (active) and inactive
44 | O=C(O)C(Cl)(Cl)Cl | inactive
45 | CCCC[n+]1cccc(C)c1 | inactive
46 | CCC[N+]1(C)CCCCC1 | inactive
47 | Nc1ccccc1 | inactive
48 | Nc1ccc(-c2ccc(N)cc2)cc1 | inactive
49 | Cc1cc(Cl)ccc1N | inactive
50 | CCCC[n+]1ccccc1C | inactive
51 | CCCCCCCCCCn1cc[n+](C)c1 | inactive and 346 nM (active)
52 | COCC(=O)N(c1c(C)cccc1C)C(C)C(=O)OC (stereo not given) | inactive
53 | Oc1ccccc1-c1ccccc1 | inactive
54 | CCCCn1cc[n+](C)c1 | inactive
55 | CC(=O)O | inactive
56 | CCCCCCCCCCCCCC[P+](CCCCCC)(CCCCCC)CCCCCC | 7.8 µM (active) and 8.78 µM (active)
57 | O=c1nc(O)n(Cl)c(=O)n1Cl | inactive
58 | CCCCCCCCCCCCOS(=O)(=O)O | inactive
59 | COP(=O)(OC)C(O)C(Cl)(Cl)Cl (stereo not given) | inactive

Test: qHTS RealTime-Glo MT Cell Viability Assay in HepG2 cells - 8 hour (AID 1224873); also: nearly all actives have a fitted effect of over 55% in size
Conditions: RealTime-Glo luminescence; series mostly up to 76.8 µM
Outline: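 HepG2 cells mixed with RealTime-Glo MT reagents (NanoLuc plus cell-permeant prosubstrate) were seeded at 600 cells/well, incubated 5 h at 37 C/5% CO2, then pinned with compounds in DMSO; nonlytic luminescence tracked viability during 40 h treatment.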

Row | SMILES | Potency
60 | CCCCCCCCCCn1cc[n+](C)c1 | inactive
61 | CCCCCCCCCCCCOS(=O)(=O)O | inactive
62 | CCCCCCCCn1cc[n+](C)c1 | inactive

Test: qHTS RealTime-Glo MT Cell Viability Assay in HEK293 cells - 40 hour (AID 1224874); also: nearly all actives have a fitted effect of over 50% in size; also: potency is read from the fitted curve at half-maximal effect
Conditions: RealTime-Glo luminescence; max response: stronger effect = lower value
Outline: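 600 HEK293 cells per well, dispensed already mixed with RealTime-Glo MT reagents. Compound dosing came 5 h later. The same wells were read for luminescence at 0, 8, 16, 24, 32 and 40 h of exposure at 37 C.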

Row | SMILES | Potency | max response
63 | C=CCOC(Cn1ccnc1)c1ccc(Cl)cc1Cl (stereo not given) | 17.4 µM (active) and 38.9 µM (active) | –
64 | C1CCC(NC2CCCCC2)CC1 | – | 3.03% (inactive) and 3.3% (inactive) and 2.02% (inactive)
65 | O=C(O)COc1ccc(Cl)cc1Cl | – | 5.16% (inactive) [middle of 6 runs]
66 | CC(=O)[O][Hg][c]1ccccc1 | 306 nM (active) and 977 nM (active) and 213 nM (active) | –
67 | C[N+](C)(C)Cc1ccccc1 | – | 3.99% (inactive) and 18.8% (inactive) and -0.0813% (inactive)
68 | Oc1cccc2cccnc12 | 13.9 µM (active) and 23.3 µM (active) and 12.7 µM (active) | -0.234% (inactive)
69 | CCCC[N+]1(C)CCCC1 | – | 0.73% (inactive) [middle of 7 runs]
70 | Cc1cc(-c2ccc(N)c(C)c2)ccc1N | – | -20.5% (inactive) and -19.5% (inactive) and -26% (inactive)
71 | OCCOc1ccccc1 | – | -3.05% (inactive) and 0.273% (inactive) and 2.22% (inactive)
72 | Nc1ccc(Cl)cc1 | – | -5.43% (inactive) and 1.39% (inactive)
73 | COc1ccc(N)cc1 | – | -4.85% (inactive) [middle of 4 runs]
74 | O=C(O)C(Cl)(Cl)Cl | – | 1.76% (inactive) and 3.09% (inactive)
75 | CCCC[n+]1cccc(C)c1 | – | 7.15% (inactive) [middle of 6 runs]
76 | CCC[N+]1(C)CCCCC1 | – | -1.58% (inactive) and 7.15% (inactive) and 0.391% (inactive)
77 | Nc1ccccc1 | – | -1.34% (inactive) [middle of 4 runs]
78 | Nc1ccc(-c2ccc(N)cc2)cc1 | – | -0.165% (inactive) and -5.77% (inactive) and -8.89% (inactive)
79 | Cc1cc(Cl)ccc1N | – | 9.86% (inactive) and 3.76% (inactive) and 5.35% (inactive)
80 | CCCC[n+]1ccccc1C | – | 0.73% (inactive) [middle of 6 runs]
81 | CCCCCCCCCCCCn1cc[n+](C)c1 | – | 14.2% (inactive)
82 | COCC(=O)N(c1c(C)cccc1C)C(C)C(=O)OC (stereo not given) | – | 7.37% (inactive) and 3.62% (inactive) and 0.316% (inactive)
83 | Oc1ccccc1-c1ccccc1 | – | -9.5% (inactive) [middle of 4 runs]
84 | CC(=O)O | – | 1.59% (inactive) [middle of 4 runs]
85 | CCCCCCCCCCCCCC[P+](CCCCCC)(CCCCCC)CCCCCC | 2.47 µM (active) and 1.75 µM (active) and 1.23 µM (active) | –
86 | O=c1nc(O)n(Cl)c(=O)n1Cl | – | 3.95% (inactive) and 2.22% (inactive)
87 | CCCCCCn1cc[n+](C)c1 | 19.7 µM (active) [middle of 5 runs] | –
88 | COP(=O)(OC)C(O)C(Cl)(Cl)Cl (stereo not given) | – | -4.55% (inactive) and 3.86% (inactive)
89 | CCCCCCCCn1cc[n+](C)c1 | 3.46 µM (active) [middle of 4 runs] | –
